SMILES strings stand for the structures. Values joined by “and” are separate entries in the source; they are usually repeats but may differ in a detail not shown here. Equal entries are not always repeated. Compounds without any hit were thinned out: in the full panel of roughly 83,000, 20% have a hit.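 The test compound was applied at a single concentration to cells in 96-well plates for 48 hours, and percent growth was recorded.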 Unmarked numbers belong to inactive results. Active and inactive are the calls of the source. Rule for the calls: active = growth percent below 10; inactive = the rest.

In the assay the test system is MDA-MB-468 breast. Nature of the assay: NCI-60 one-dose screen, 48 h (100 = growth as untreated, 0 = no growth, -100 = all killed). Particulars: 10 µM unless noted.
In the case of `COc1ccc(C(=O)c2cc(OC)c(OC)c(OC)c2)cc1/C=C/C(=O)c1cc(OC)c(OC)c(OC)c1`, the growth is 73%. For `O=C1C=CC(Nc2ccccc2[N+](=O)[O-])C1Nc1ccccc1[N+](=O)[O-]` (stereo not given), the growth was -97.4% (active). In the case of `COc1cc2c(c(OC)c1OC)CCC(c1cccc(C(=O)Nc3ccccc3Br)c1)O2` (stereo not given), the growth is 85.2%.

On to `CC1CC(C)(C)OB(OC(C)CC(C)(C)OB2OC(C)CC(C)(C)O2)O1` (stereo not given), for which the growth is 105%. In the case of `COc1cc(C2CC(c3ccc4c(c3)OCO4)=NN2c2ccccc2)cc(OC)c1OC` (stereo not given), the growth is 75.7%.

Take `CCN(CC)C(=O)C1CCN(C(=O)c2ccccc2)CC1`: the growth is 109%. Regarding `S=c1[nH]nc2sc3ccccc3n12`, the growth was 122%. In the case of `CSc1nc(S(C)(=O)=O)nc2[nH]c(=O)[nH]c12` it was 103%; in that of `CC(C)(C)OC(=O)c1ccc(NCc2cc(O)ccc2O)cc1`, -17.6% (active); in that of `C=C1c2c(C)nn(-c3ccc(S(N)(=O)=O)cc3)c2N(C)C23CC1C1(C)c4c(C)nn(-c5ccc(S(N)(=O)=O)cc5)c4N(C)C(C)(CC12)C3` (stereo not given), 0.632% (active). Next, `CC(CN)[C@@H]1CC[C@]2(CO)CC[C@]3(C)[C@H](CC[C@@H]4[C@@]5(C)CCC(NCCO)C(C)(C)[C@@H]5CC[C@]43C)[C@@H]12` (stereo not given in full): 11.8%. On to `O=C1/C(=C/c2ccc(-c3cccc(C(F)(F)F)c3)o2)SC(=S)N1CCc1ccc(O)cc1`, for which the growth was 95%. In the case of `COc1cccc2c1O/C(=C\c1ccc([N+](=O)[O-])s1)C2=O` it was 14.5%.

For `O=C1c2ccccc2C(=O)c2c1cccc2-n1nnc2ccccc21`, the growth was 109%.

Regarding `Cc1ccc(-c2nc3nc(-c4ccc(F)cc4)nc(N4CCNCC4)c3o2)cc1`, the growth is 54.3%. Consider `COc1ccc(NC(N)=NCCCOc2ccc(F)cc2)cc1`, for which the growth was 66.2%. For `CN(C)CCOc1cccc(NC2=C(Cl)C(=O)C(Nc3cccc(OCCN(C)C)c3)=C(Cl)C2=O)c1`, the growth was -47.1% (active).

Regarding `O=c1ccccc(-c2ccc(Br)cc2)c1O`, the growth was 12.3%.

`COC(=O)c1cc(Nc2ccc(O)c3c2C(=O)c2c([N+](=O)[O-])ccc(O)c2C3=O)cc(C(=O)OC)c1`: the growth is 71.9%. Next, `O=C(CBr)c1ccc(OC(=O)c2ccccc2)cc1`: 116%; `NC(=S)N/N=C/c1ccc(OCc2ccccc2)cc1`: 47.3%; `COc1ccc2c(c1)c(-c1noc(C(=O)c3cn(C)c4ncc(Br)cc34)n1)cn2C`: 76.1%.

As to `O=C(Oc1cccc2cccnc12)c1ccccc1`, the growth is 71.7% and 93.1%.

For the compound `CN1CC[C@H](c2c(O)cc(O)c3c(=O)cc(-c4ccccc4Cl)oc23)[C@H](O)C1`, the growth was -42.7% (active). For the compound `COc1ccc(-n2nnc(C(=O)NCCc3c[nH]c4ccc(F)cc34)c2C)cc1`, the growth is 109%.

With `CC[C@H]1CCC/C=C/[C@@H]2C[C@H](O)C[C@H]2[C@H](O)/C=C/C(=O)O1`, the growth was -51.5% (active). For `CN1CCC(c2ccccc2)(c2ccccc2)C(=O)C1`, the growth is -11.8% (active). For the compound `COc1cc(Cl)cc(-c2nn(-c3cccc(NC(=O)c4cc(C(F)(F)F)cc(C(F)(F)F)c4)c3)cc2-c2ccncc2)c1`, the growth is 46.5%. In the case of `O=C(N/N=C/c1ccccc1SSc1ccccc1/C=N/NC(=O)c1ccccc1)c1ccccc1` it was 51.9%; in that of `O=[N+]([O-])c1ccc(N=Nc2c(O)c(N=Nc3cc([N+](=O)[O-])cc([N+](=O)[O-])c3O)cc(N=Nc3cc(S(=O)(=O)O)cc4cc(S(=O)(=O)O)cc(O)c34)c2O)cc1`, 100%; in that of `O=C(CN1CCOCC1)NNc1ncnc2ccccc12`, 55.9%. With `CCn1c(-c2cc3c([nH]c4ccccc43)c(-c3cccc(O)c3)n2)n[nH]c1=S`, the growth is 16.1%. Turning to `O=S(c1ccccc1)c1ccc2nnnn2n1` (stereo not given), the growth is 112%. Consider `Cc1ccc(CC#N)cc1C`, for which the growth was 104%. In the case of `Fc1cccc(COc2ccc(Nc3ncnc4onc(-c5ccccc5)c34)cc2)c1` it was 9.54% (active). Consider `CN1CCN(CC(=O)Nc2nc3c(s2)Nc2cc(Cl)c(Cl)cc2NC3=O)CC1`, for which the growth is 114%. As to `CC(C)c1ccc2occ(C=C3C(=O)NC(=O)NC3=O)c(=O)c2c1`, the growth is 96.9%.

For `CC(C)C[C@H](NC(=O)[C@H](Cc1ccccc1)n1ccc(N2CCCCC2)cc1=O)B(O)O`, the growth is -24.1% (active).

As to `O=C1NC(=C(Cl)Cl)/C(=N/S(=O)(=O)N2CCCCC2CC2(C(F)(F)F)N=N2)N1` (stereo not given), the growth was -44.8% (active). Regarding `CSc1ccc2c3c(n(CCCn4ccnc4)c(=O)c2c1)-c1ccccc1C3=O`, the growth was 18.2%.

For the origin of these results see PubChem BioAssay (NCI).
